Assay results from PubChem BioAssay (NCI).
This is part of a sample that, as a whole, favours compounds with a hit. Of some 79,000 tested, about 15% had one in any assay. Cut-off read from the data, not from the text of the source: active = growth inhibition above about 70%; inactive = the rest.

How the values were obtained:
[1] = NCI Yeast Anticancer Drug Screen. Data for the rad50 strain (AID 155);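 note: 0% = growth of vehicle-only cultures of the same strain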; settings: S. cerevisiae rad50 strain growth inhibition; at 50.0 µM; active compounds read high
Procedure, shortened: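 Vehicle-treated cultures provide the reference for the growth inhibition reported for compound-exposed, repair-deficient yeast.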

[2] = NCI Yeast Anticancer Drug Screen. Data for the mec2-1 strain (AID 157); settings: S. cerevisiae mec2-1 strain, at 50.0 µM, active compounds read high
Procedure, shortened: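 Each compound was tested on mec2-1 yeast, a strain altered in DNA damage repair or cell cycle control. Growth inhibition is reported relative to vehicle.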

[3] = NCI Yeast Anticancer Drug Screen. Data for the sgs1 mgt1 strain (AID 161);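 note: 0% = growth of cultures given vehicle only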; settings: S. cerevisiae sgs1 mgt1 strain, at 50.0 µM, active compounds read high
Procedure, shortened: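 Genetically altered yeast, compound exposure, growth inhibition relative to vehicle.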

[4] = NCI Yeast Anticancer Drug Screen. Data for the cln2 rad14 strain (AID 165);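 note: 0% = growth equal to vehicle treated cultures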; settings: S. cerevisiae cln2 rad14 strain, at 50.0 µM, active compounds read high
Procedure, shortened: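 Test compounds were added to cln2 rad14 yeast cultures; inhibition of growth was then determined by comparison with vehicle treatment.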

[5] = NCI Yeast Anticancer Drug Screen. Data for the mlh1 rad18 strain (AID 175); settings: S. cerevisiae mlh1 rad18 strain growth inhibition; at 50.0 µM; active compounds read high
Procedure, shortened: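 Inhibition values reflect reduced growth of mutant yeast versus vehicle-treated controls following compound exposure; the mutations affect DNA damage repair.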

[6] = NCI Yeast Anticancer Drug Screen. Data for the bub3 strain (AID 167); settings: S. cerevisiae bub3 mutant strain, at 50.0 µM, active compounds read high
Procedure, shortened: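 Mutant yeast screening strain plus compound; vehicle-treated cultures serve as the 0% inhibition reference.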

Measured: growth inhibition

O=C(Oc1c(Cl)c(Cl)c(Cl)c(Cl)c1Cl)Oc1c(Cl)c(Cl)c(Cl)c(Cl)c1Cl
inactive: [1] -13.7% | [2] -8.25% | [3] 19.1% | [4] -15.1% | [5] 3.4%

Clc1ccccc1N=NNc1ccccc1Cl
inactive: [1] 15.8% | [2] -2.4% | [3] 7.05% | [4] -29.5% | [5] 6.75%

NC(=S)c1ccccc1N=Cc1cccs1
inactive: [1] 26.8% | [2] 16.1% | [3] 14.2% | [4] -7.7% | [5] 41.5%

CN(Cc1cnc2nc(N)nc(N)c2n1)c1ccc(C(=O)NC(CCC(=O)OCc2cc3c(cc2Cl)OCO3)C(=O)OCc2cc3c(cc2Cl)OCO3)cc1 (stereo unspecified)
inactive: [1] 16.9% | [2] 58.3% | [3] 42% | [4] 44.6% | [5] 46.2%

O=C(O)c1ccccc1/C=N\NC1=NCCN1
inactive: [1] -45.1% | [2] -13.4% | [3] -11.4% | [4] 12.7% | [5] -6.35%

COc1ccc(/C(=N\NC(=O)NN)C(c2ccc(OC)cc2)C2(O)C(=O)Nc3c(Cl)cc(Cl)cc32)cc1 (stereo unspecified)
inactive: [1] 6.2% | [2] -7.75% | [3] -57% | [4] -16.8% | [5] -10.2%

CN(C)CC(C(N)=O)C(N)=O
inactive: [1] -26.1% | [2] -18.8% | [3] -19.8% | [4] 9.6% | [5] 7.45%

CSc1ccc(NC(=O)Nc2cccc(F)c2)cc1
inactive: [1] -2.15% | [2] 11.9% | [3] 27.2% | [4] -18.5% | [5] 35.6%

CCCC/C(C)=N/NC(N)=S
inactive: [1] 2.3% | [2] -4.3% | [3] -4.3% | [4] -2.65% | [5] 1.9%

Cc1ccc(C(C)C)cc1OC(=O)NC1CCCCC1
inactive: [1] -4% | [2] 9.3% | [3] 9.9% | [4] -13.2% | [5] -0.6%

O=[N+]([O-])c1cc(Cl)c(Cl)c(Cl)c1Cl
inactive: [1] 17.1% | [2] 3.4% | [3] -1% | [4] 14.8% | [5] 31.4%

CCOC(=O)c1ccc(NC(C)=O)cc1
inactive: [1] 18% | [2] 9.2% | [3] 9.3% | [4] -5.45% | [5] 12.1%

CCCC(C)(CCC)OC(=O)Nc1cccc2ccccc12
inactive: [1] -3% | [2] -4.2% | [3] -4.4% | [4] -10.7% | [5] 15.2%

O=[N+]([O-])c1ncc(N(CCO)CCO)s1
inactive: [1] 19.2% | [2] -22.6% | [3] 17.6% | [4] 3.65% | [5] -22.3%

Cn1c2c(c(=O)c3c4[nH]c5c(c(=O)c4ccc31)CCCC5)CCCC2
inactive: [1] -10.2% | [2] 3.7% | [3] -15.1% | [4] -5.65% | [5] 3.6%

O=C(N=Nc1c(O)[nH]c2ccccc12)C(=O)N=Nc1c(O)[nH]c2ccccc12
inactive: [1] -4.95% | [2] 8.35% | [3] 9.5% | [4] -1.1% | [5] 26.6%

CC(=O)NNC(=S)/N=C/C(C(=O)Nc1ccc([N+](=O)[O-])cc1)=C(\C)O
inactive: [1] -19.8% | [2] 4.4% | [3] -21.9% | [4] 15.8% | [5] -4%

CC(NC(=O)NC(C)(C)C)c1ccccc1 (stereo unspecified)
inactive: [1] 3.05% | [2] -12.9% | [3] -5.05% | [4] -37% | [5] 4.1%

CCOC(=O)C1=NN(c2ccccc2)C(=O)/C1=C\n1c(=S)sc2ccccc21
inactive: [1] -7.25% | [2] -24.4% | [3] -6.5% | [4] -16.1% | [5] -2.4%

N#CNc1c2ccccc2nc2ccccc12
inactive: [1] -12.1% | [2] 1.05% | [3] -16.6% | [4] 2.85% | [5] -4.75%

S=c1[nH]c(=S)c2nnn(-c3ccccc3)c2[nH]1
inactive: [1] -47% | [2] -38% | [3] -31.5% | [4] -25.9% | [5] -34%

Cn1ccccc1=O
inactive: [1] 36.8% | [2] -26.7% | [3] -8.55% | [4] -56.5% | [6] 3.4% | [5] 27.2%

Cc1nc2cccc3ccc4cc5ccccc5c1c4c32
inactive: [1] 69.6% | [2] 12.7% | [3] 16.1% | [4] 7.3% | [5] 14.9%

NC(=O)N/N=C1\CCn2cccc21
inactive: [1] -10.8% | [2] 1% | [3] -3.25% | [4] -2.2% | [5] -5.1%

O=C(Cc1nc(-c2ccccc2)cc(=O)n1-c1ccccc1Cl)c1ccncc1
inactive: [1] 32.4% | [2] 12.5% | [3] -6.3% | [4] 21.2% | [5] 20.4%

O=C(O)c1cnc2cccc([N+](=O)[O-])c2c1
inactive: [1] 2.5% | [2] 10.7% | [3] 0.2% | [4] -50.5% | [5] 11.4%

O=[N+]([O-])c1ccc(-c2cc3ccccn3c2)cc1
inactive: [1] -5.1% | [2] -46.2% | [3] -9.7% | [4] -11.8% | [5] -18.1%

C/C(=C1/N=C(c2cc([N+](=O)[O-])ccc2Cl)N(c2ccc(Br)cc2)C1=O)c1cc2ccccc2oc1=O
inactive: [1] 35.3% | [2] 17.7% | [3] 15.7% | [4] 14.1% | [5] 19.8%

O=c1ccn(C2OC(CO)C(O)C2Cl)c(=O)[nH]1 (stereo unspecified)
inactive: [1] -6.7% | [2] -42.1% | [3] -11.4% | [4] 10.2% | [5] -14.4%

COC(=O)C1(O)CCC(C)CC1 (stereo unspecified)
inactive: [1] 14.4% | [2] -9.25% | [3] -8.65% | [4] -26.3% | [5] 14.8%

Cc1ccc2oc(=O)cc(CC(=O)O)c2c1
inactive: [1] -6% | [2] -8.3% | [3] -10.4% | [4] 12.1% | [5] -7.9%

CCOc1ccc(N=Nc2ccc3oc(=O)c(/C(C)=N/NC(=O)CC(=O)Nc4cccc(OC)c4)cc3c2)cc1
inactive: [1] 44.5% | [2] 36% | [3] 25.2% | [4] -17.3% | [5] 44.1%

COC(=O)CC(c1ccc(OC)cc1)C(CC(=O)OC)c1ccc(OC)cc1 (stereo unspecified)
inactive: [1] -19.2% | [2] -29.8% | [3] 13.9% | [4] 15.8% | [5] -20.1%

O=C(O)/C(Br)=C(\Br)c1ccccc1
inactive: [1] 23.9% | [2] 15.8% | [3] 14.6% | [4] 14.4% | [5] 12.5%

NC1=NS(=O)(=O)Nc2nc(-c3ccc([N+](=O)[O-])cc3)[nH]c21
inactive: [1] -43% | [2] -45.8% | [3] -53% | [4] -22.4% | [5] -45%

CCO[Si](OCC)(OCC)c1ccccc1
inactive: [1] -28.7% | [2] -21.3% | [3] -10.7% | [4] -5.85% | [5] -15.8%

Cc1ccc2ccccc2c1C(=O)c1ccccc1Cc1cccc2ccccc12
inactive: [1] 17.6% | [2] 2.65% | [3] 10.6% | [4] 2.2% | [5] -1.05%

Nc1ncc2c(n1)SCC2
inactive: [1] -10.3% | [2] -5.8% | [3] -8.25% | [4] -19.7% | [5] -19.6%

COC(=O)c1nc(N)nc(C(=O)OC)c1C(=O)c1ccc(Cl)c(Cl)c1
inactive: [1] -7.6% | [2] 7.15% | [3] -18.5% | [4] -5.05% | [5] 10.6%

CC(O)c1cccc(C(C)(C)O)c1Sc1c(C(C)(C)O)cccc1C(C)(C)O (stereo unspecified)
inactive: [1] 13% | [2] 7.8% | [3] 10.1% | [4] -0.75% | [5] -14.6%

CCOC(=O)C(=C/C=C/NCCc1c[nH]c2ccccc12)C(=O)OCC
inactive: [1] -23.1% | [2] -44.5% | [4] -10.2% | [6] -15.2% | [5] -26.2%

O=C1CCCC1CC(CN1CCOCC1)Sc1nnnn1-c1ccccc1 (stereo unspecified)
inactive: [1] 6.55% | [2] -3.5% | [4] -16.6% | [6] 25.2% | [5] -45.8%

C[CH2][Sn]([CH2]C)([N](c1ccccn1)c1ccccn1)[N](c1ccccn1)c1ccccn1
inactive: [1] -1.75% | [2] -2.25% | [4] 4.3% | [6] -0.6% | [5] -25.1%

COC(=O)C(Cc1nc2ccc(Cl)cc2[nH]c1=O)/C(=N/O)C(=O)Nc1cccc(Cl)c1C (stereo unspecified)
inactive: [1] 22.6% | [2] 0.95% | [4] -40.9% | [6] 0.3% | [5] -4.55%

Cc1nc(-n2nc(-c3ccccc3)cc2-c2ccccc2)sc1C(/C=C/c1ccc([N+](=O)[O-])cc1)=N/NC(N)=S
inactive: [1] 18.6% | [2] 7.15% | [4] -18.3% | [6] 44.4% | [5] 33.7%

CC(C)CCC[C@@H](C)[C@H]1CC[C@H]2[C@@H]3CC[C@H]4CC5(C[C@]4(C)[C@H]3CC[C@]12C)Nc1ccccc1S5 (stereo partly specified)
inactive: [1] -8.05% | [2] -19.9% | [4] 4.55% | [6] -25.9% | [5] -40.7%
